# Test results from the supplement of paper PMC3724861.
# The entries come from a sample that favours hits as a whole. No count for the full screen is at hand.
# Tested on: T1, Caupolican (Caup) homeodomain DNA-binding domain
# T1 sequence: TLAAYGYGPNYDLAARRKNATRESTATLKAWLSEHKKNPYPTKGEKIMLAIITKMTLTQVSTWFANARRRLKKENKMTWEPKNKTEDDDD
# Assay: PBM E-score (8-mer, recovered from the published 9-mer minima) (E-score (dimensionless, -0.5 to 0.5)); Drosophila protein; higher = stronger relative binding preference, active = 0.31 or more
# In short: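 Caup's homeodomain DNA-binding domain (residues 214-303) was produced by in vitro transcription and translation and applied at 100 nM to custom-designed protein binding microarrays. Each value is an enrichment score giving relative binding preference for a short DNA word; higher means stronger. Published 9-mer scores were the minimum of their two constituent 8-mer scores, and the 8-mer values were recovered from those minima. A cutoff of 0.31 marks candidate binding sequences.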
row,Sequence,PBM E-score
1,ACATGAAG,0.293 (inactive)
2,CAGGGATC,-0.124 (inactive)
3,ACCCGCGT,-0.0456 (inactive)
4,CATGTAAC,0.431 (active)
5,CAGCGAAC,0.0117 (inactive)
6,ATACAAGA,0.322 (active)
7,AAATCTAA,0.0434 (inactive)
8,ATGCTGGG,-0.069 (inactive)
9,CACTCTAC,0.101 (inactive)
10,TATATACA,0.355 (active)
11,AGGAACAC,0.193 (inactive)
12,TCCGCAAA,-0.0879 (inactive)
13,CTGTCCGC,-0.11 (inactive)
14,CACTTGTC,0.271 (inactive)
15,GTTGTGTA,0.298 (inactive)
16,ATATCTAC,0.166 (inactive)
17,GACACGAA,0.224 (inactive)
18,CCAGGTCG,-0.0728 (inactive)
19,CTAGCAAC,0.101 (inactive)
20,AGGTCATG,0.0878 (inactive)
21,AGGTAACT,0.0502 (inactive)
22,CTTGCTGC,-0.0454 (inactive)
23,TATACACA,0.289 (inactive)
24,AGTGGCCG,-0.226 (inactive)

row,Sequence,PBM E-score
1,AAATAACT,0.19 (inactive)
2,AAGTATCG,0.134 (inactive)
3,ATGTGTTC,0.266 (inactive)
4,GGGTCTGA,-0.193 (inactive)
5,CCTATGTA,0.318 (active)
6,ATAAACAA,0.254 (inactive)
7,GCAAGTAA,0.173 (inactive)
8,ACTATCGG,-0.056 (inactive)
9,TGTTGTAA,0.377 (active)
10,AAATGTTG,0.201 (inactive)
11,GATCGGAA,0.052 (inactive)
12,ATGGGAAC,0.0233 (inactive)
13,CGCATGTC,0.348 (active)
14,ATGTACTC,0.303 (inactive)
15,GCTATGTA,0.271 (inactive)
16,GTTGTTAA,0.349 (active)
17,ACGTACAG,0.103 (inactive)
18,ACCCGCAG,-0.142 (inactive)
19,AATACTCG,0.138 (inactive)
20,AATACACG,0.343 (active)
21,GCAAGACA,0.0548 (inactive)
22,ATGATGTC,0.312 (active)
23,CCAGCGGG,-0.276 (inactive)
24,GTTGTAGA,0.291 (inactive)

row,Sequence,PBM E-score
1,TCTCGAGA,0.0237 (inactive)
2,CGATATTC,-0.0778 (inactive)
3,AACAACAC,0.392 (active)
4,CGCCCCTA,-0.159 (inactive)
5,ACCTAGAA,0.08 (inactive)
6,AAAGAAGT,0.0392 (inactive)
7,ACATGAGA,0.344 (active)
8,CGTGTAAA,0.377 (active)
9,AACATGAG,0.351 (active)
10,AAGTAATT,0.18 (inactive)
11,CATGTCTA,0.359 (active)
12,GATGTAAC,0.306 (inactive)
13,ACCTGTCT,0.144 (inactive)
14,AACGAGGA,0.0777 (inactive)
15,ACATGTTG,0.453 (active)
16,ACTTGTTG,0.29 (inactive)
17,ACTTGTAA,0.403 (active)
18,ACCGCACA,-0.00685 (inactive)
19,ATATGTTC,0.347 (active)
20,CTGTAATA,0.193 (inactive)
21,GTATACAC,0.249 (inactive)
22,AAAGTATT,0.131 (inactive)
23,ACGCAATG,0.0404 (inactive)
24,CCAGTACC,-0.0496 (inactive)

row,Sequence,PBM E-score
1,CGTACAGC,0.00506 (inactive)
2,GTTATACA,0.329 (active)
3,CATGTAAG,0.395 (active)
4,TCCATACA,0.139 (inactive)
5,TTTACAAA,0.245 (inactive)
6,GTGTCAAC,0.272 (inactive)
7,AGATACGC,-0.121 (inactive)
8,GACAACTC,0.191 (inactive)
9,GTACAAGA,0.418 (active)
10,AAACTACC,0.168 (inactive)
11,GTCGTGTA,0.386 (active)
12,AGATGCTA,0.0221 (inactive)
13,GACTTGTA,0.38 (active)
14,ACAGGCGT,-0.013 (inactive)
15,CTAACATC,0.208 (inactive)
16,CTATTAGC,0.0355 (inactive)
17,CATTTCAG,0.00691 (inactive)
18,CTGATGTA,0.251 (inactive)
19,GCATACAA,0.247 (inactive)
20,CAACCTGG,0.0642 (inactive)
21,ATTATGTA,0.327 (active)
22,CAATTACG,0.0582 (inactive)
23,ATGTAACG,0.347 (active)
24,TACGAACA,0.31 (active)

row,Sequence,PBM E-score
1,CTTGGATC,0.0244 (inactive)
2,GTTAGTGA,0.152 (inactive)
3,ACGCTGAG,-0.175 (inactive)
4,CTGTGTAA,0.294 (inactive)
5,GCCCCTCA,-0.223 (inactive)
6,CCTCCAAG,-0.0978 (inactive)
7,ACCGTGCA,0.00395 (inactive)
8,GCAACAAA,0.15 (inactive)
9,GTACTACA,0.376 (active)
10,GAGCTCAA,-0.094 (inactive)
11,ATTTGTAG,0.239 (inactive)
12,CTCTTTTC,-0.1 (inactive)
13,CTTGTCCA,0.287 (inactive)
14,ACTGTTCA,0.0851 (inactive)
15,TAACACCA,0.247 (inactive)
16,CGTCGTCA,-0.0203 (inactive)
17,AAGAACAC,0.312 (active)
18,AGTTACAA,0.295 (inactive)
19,GGAACATA,0.271 (inactive)
20,GTCGCTTA,0.0465 (inactive)
21,CTTGTAAA,0.365 (active)
22,GTCATGAA,0.0353 (inactive)
23,CACGTAAG,0.0839 (inactive)
24,AGAGCAAG,0.0346 (inactive)

row,Sequence,PBM E-score
1,GTGTCGTA,0.252 (inactive)
2,ACATAATA,0.323 (active)
3,AGAGTAGG,0.00327 (inactive)
4,ACAAGAAC,0.316 (active)
5,CTCATGCA,0.042 (inactive)
6,CGGAGTGC,-0.159 (inactive)
7,GCGGTTCA,-0.101 (inactive)
8,CTTGTCTA,0.281 (inactive)
9,ATGTTCGG,0.244 (inactive)
10,GAATTACA,0.29 (inactive)
11,CAATGTCA,0.293 (inactive)
12,ACGTTCCG,-0.0768 (inactive)
13,TAATTAAA,0.191 (inactive)
14,ATGTATTA,0.373 (active)
15,GAAACCCA,0.0044 (inactive)
16,AGATGTAA,0.336 (active)
17,TTACTCAA,0.0597 (inactive)
18,GCATTGGC,-0.14 (inactive)
19,CGGGAGCA,-0.149 (inactive)
20,GATGTTTA,0.247 (inactive)
21,GCTTGTCC,0.305 (inactive)
22,AGCTGTAA,0.166 (inactive)
23,ACCTGTAT,0.222 (inactive)
24,AGATACAG,0.109 (inactive)

row,Sequence,PBM E-score
1,AGGTTATA,0.0929 (inactive)
2,ACGTAATG,0.16 (inactive)
3,GTCGATAA,0.0563 (inactive)
4,ATGTTGAC,0.322 (active)
5,ACCCAGGC,-0.17 (inactive)
6,ATGCGAAC,0.0459 (inactive)
7,AACAAATG,0.174 (inactive)
8,GTGTCAAA,0.294 (inactive)
9,ACGAGTGC,0.0719 (inactive)
10,ACTTACAG,0.187 (inactive)
11,AATTACAT,0.385 (active)
12,GATTAACA,0.292 (inactive)
13,GAATGTTA,0.234 (inactive)
14,AGGCGTCG,-0.157 (inactive)
15,ATTATACA,0.254 (inactive)
16,CCCTTGTC,0.177 (inactive)
17,CGAACGTC,-0.121 (inactive)
18,GCCATCGA,-0.0979 (inactive)
19,TAGTGTAA,0.207 (inactive)
20,AAGAGACA,0.124 (inactive)
21,AAGCATTG,0.102 (inactive)
22,CGTTGTTA,0.305 (inactive)
23,CTAGTACC,0.201 (inactive)
24,GCATGTGA,0.176 (inactive)

row,Sequence,PBM E-score
1,GTACATTA,0.322 (active)
2,AGTCATTG,0.121 (inactive)
3,GCAGTCTA,0.0232 (inactive)
4,ATAGCTTG,0.0692 (inactive)
5,CTTGTTAA,0.327 (active)
6,TGCGATAA,0.101 (inactive)
7,CTCCAACC,-0.171 (inactive)
8,AGAGTGCG,-0.148 (inactive)
9,CCGCTTTA,-0.0283 (inactive)
10,GACATGAC,0.394 (active)
11,AAGTACAC,0.288 (inactive)
12,ACCATGAT,0.158 (inactive)
13,AAGTAGCG,-0.0607 (inactive)
14,CCTGTACG,0.0896 (inactive)
15,TACAAGCA,≥ 0.384 (active)
16,TCGTGTAA,0.363 (active)
17,CCGAGTCG,-0.169 (inactive)
18,CAACTACA,0.287 (inactive)
19,CCATATTC,0.011 (inactive)
20,AGCACGTG,0.082 (inactive)
21,CATCACGA,0.107 (inactive)
22,CCGACAAC,0.198 (inactive)
23,GAGCTGTA,0.079 (inactive)
24,CCCCTGAG,-0.149 (inactive)

row,Sequence,PBM E-score
1,AGAACCCT,-0.163 (inactive)
2,ATCAAGAT,0.0803 (inactive)
3,GATGTACC,0.366 (active)
4,GTGTATGA,0.249 (inactive)
5,AAAGTTGT,0.17 (inactive)
6,GAAATAAA,0.0685 (inactive)
7,CCCACCTA,-0.1 (inactive)
8,ATTATGTC,0.227 (inactive)
9,AACATACA,0.361 (active)
10,ATTAGCGG,-0.0813 (inactive)
11,AACATGAT,≥ 0.424 (active)
12,GTGTCATA,0.292 (inactive)
13,GTGTCGCA,0.176 (inactive)
14,CTCCCGAA,-0.138 (inactive)
15,CCGGACGG,-0.297 (inactive)
16,AACCGATG,0.0188 (inactive)
17,GGCTTGTA,0.312 (active)
18,CTAGAGCA,-0.132 (inactive)
19,ACATTACT,0.227 (inactive)
20,ATCGTGGA,-0.0656 (inactive)
21,ACAGTACA,0.331 (active)
22,AGCATGAC,0.0874 (inactive)
23,ATTTCTCA,0.0413 (inactive)
24,CGCATATA,0.107 (inactive)

row,Sequence,PBM E-score
1,AACAAGAC,0.335 (active)
2,CTAGTAAA,0.211 (inactive)
3,ACGGTGGC,-0.158 (inactive)
4,CGCGAACG,-0.0783 (inactive)
5,TGTAACAA,0.405 (active)
6,CGGGACAA,0.0647 (inactive)
7,TAACTTCA,0.137 (inactive)
8,AGTGTAGA,0.162 (inactive)
9,ACAAACCT,0.0926 (inactive)
10,CAACATGC,0.317 (active)
11,CTACATAC,0.286 (inactive)
12,CCATGATC,0.0355 (inactive)
13,AGCTCATC,-0.167 (inactive)
14,GTGTAAGA,0.224 (inactive)
15,CAGGGGAC,-0.193 (inactive)
16,AAAAGTAT,0.121 (inactive)
17,CAGGTCGG,-0.0619 (inactive)
18,ATCGCACC,-0.0473 (inactive)
19,AAGCGCGA,-0.033 (inactive)
20,ATATGAAT,0.107 (inactive)
21,GACAAGCA,0.321 (active)
22,AACAAGTT,0.33 (active)
23,CATCTGAC,0.0423 (inactive)
